Measured values from PubChem BioAssay (NCATS).
Records with an inconclusive call do not appear. A call without a number means that no potency is given here. Calls of active or inactive are those of the source. The call rests on the fitted dose curve; in most records, active means well fitted cell-killing curve with a large enough effect; inconclusive means small, poorly fitted or top-dose-only effect; inactive means flat fitted curve, though single readings scatter.

assay: Cell Viability - LYMP2-011 (AID 969); conditions: LYMP2-011 lymphoblastoid cells viability; series mostly up to 92.2 µM; further: nearly all actives have a fitted effect of over 60% in size
Procedure, shortened: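 2500 cells/well, 5 hr 37 C; compound added, 24 hr 37 C; CellTiter-Glo 30 min RT; luminescence. qHTS concentration-response, Hill-equation AC50. Tetraoctylammonium bromide positive control.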

SMILES	Potency
CC(C#N)CCC#N (centres undefined)	inactive
Nc1cc(Cl)ccc1Cl	inactive
Nc1cccc(Cl)c1	inactive
ClCc1ccccc1	inactive
CCC/C=N/O	inactive
COc1c(C(C)(C)C)cc([N+](=O)[O-])c(C)c1[N+](=O)[O-]	inactive
C=CCOCC1CO1 (centres undefined)	inactive
c1ccoc1	inactive
Clc1ccccc1	inactive
ClC(Cl)(Cl)C(Cl)(Cl)Cl	inactive
CCOC(=O)C1OC1(C)c1ccccc1 (centres undefined)	inactive
C/C=C/CC#N	inactive
ClC(Cl)C(Cl)Cl	inactive
Oc1c(Cl)cccc1Cl	inactive
Brc1cccc(-c2ccccc2)c1	inactive
C=CCO	inactive
OCCCCO	inactive
Cc1ccccc1[N+](=O)[O-]	inactive
CCCCOC(=O)c1ccccc1N	inactive
CN(C)C(=O)Cl	inactive
CC(=O)NNc1ccccc1	inactive
Cc1ccc(N=C=O)cc1N=C=O	inactive
O=C(Cl)OCc1ccccc1	inactive
C=CC(=O)OC	inactive
CC(C)CON=O	inactive
CC[N+](=O)[O-]	inactive
CC(C)(Cl)[N+](=O)[O-]	inactive
CC(C)OC(=O)Cc1ccccc1	inactive
ClCC(Br)CBr (centres undefined)	inactive

assay: Cell Viability - LYMP2-013 (AID 970); conditions: LYMP2-013 lymphoblastoid cells viability; series mostly up to 92.2 µM; further: nearly all actives have a fitted effect of over 55% in size
Procedure, shortened: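 qHTS; 2500 lymphoblastoid cells/well; 5 hr 37 C settle; cpd 24 hr 37 C; CellTiter-Glo, 30 min RT; luminescence. AC50 = Hill fit.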

SMILES	Potency
CC(C#N)CCC#N (centres undefined)	inactive
Nc1cc(Cl)ccc1Cl	inactive
Nc1cccc(Cl)c1	inactive
CCC/C=N/O	inactive
COc1c(C(C)(C)C)cc([N+](=O)[O-])c(C)c1[N+](=O)[O-]	inactive
O=S(=O)(Cl)c1ccccc1	inactive
C=CCOCC1CO1 (centres undefined)	inactive
c1ccoc1	inactive
Clc1ccccc1	inactive
ClC(Cl)(Cl)C(Cl)(Cl)Cl	inactive
C/C=C/CC#N	inactive
ClC(Cl)C(Cl)Cl	inactive
C=CCCl	inactive
Oc1c(Cl)cccc1Cl	inactive
Brc1cccc(-c2ccccc2)c1	inactive
C=CCO	inactive

SMILES	Potency
OCCCCO	inactive
Nn1cnnc1	inactive
Cc1ccccc1[N+](=O)[O-]	inactive
CCCCOC(=O)c1ccccc1N	inactive
Cc1ccc(N)c(C)c1	inactive
C1CC2OC2CC1C1CO1 (centres undefined)	inactive
CN(C)C(=O)Cl	inactive
CC(=O)NNc1ccccc1	inactive
C=CC(=O)OC	inactive
CCN(CC)N=O	inactive
OCC(Cl)CCl (centres undefined)	inactive
CC[N+](=O)[O-]	inactive
CC(C)(Cl)[N+](=O)[O-]	inactive
C[N+](=O)[O-]	inactive
CC(C)OC(=O)Cc1ccccc1	inactive
ClCC(Br)CBr (centres undefined)	inactive

assay: Cell Viability - LYMP2-015 (AID 971); conditions: LYMP2-015 lymphoblastoid cell viability; series mostly up to 92.2 µM; further: nearly all actives have a fitted effect of over 55% in size
Procedure, shortened: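 Luminescent ATP read-out (CellTiter-Glo) served as the viability measure after lymphoblastoid cells were exposed to compounds for 24 hours at 37 C. Concentration-response data were fitted with the Hill equation to give AC50.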

SMILES	Potency
CC(C#N)CCC#N (centres undefined)	inactive
Nc1cc(Cl)ccc1Cl	inactive
Nc1cccc(Cl)c1	inactive
ClCc1ccccc1	inactive
CCC/C=N/O	inactive
COc1c(C(C)(C)C)cc([N+](=O)[O-])c(C)c1[N+](=O)[O-]	inactive
O=S(=O)(Cl)c1ccccc1	inactive
C=CCOCC1CO1 (centres undefined)	inactive
c1ccoc1	inactive
Clc1ccccc1	inactive
ClC(Cl)(Cl)C(Cl)(Cl)Cl	inactive
CCOC(=O)C1OC1(C)c1ccccc1 (centres undefined)	inactive
C/C=C/CC#N	inactive
ClC(Cl)C(Cl)Cl	inactive
C=CCCl	inactive
Oc1c(Cl)cccc1Cl	inactive
Brc1cccc(-c2ccccc2)c1	inactive
C=CCO	inactive
OCCCCO	inactive
Nn1cnnc1	inactive

SMILES	Potency
BrCCc1ccccc1	inactive
Cc1ccccc1[N+](=O)[O-]	inactive
CCCCOC(=O)c1ccccc1N	inactive
Clc1cc(Cl)c(Cl)c(Cl)c1	inactive
Cc1ccc(N)c(C)c1	inactive
C1CC2OC2CC1C1CO1 (centres undefined)	inactive
CN(C)C(=O)Cl	inactive
CC(=O)NNc1ccccc1	inactive
Cc1ccc(N=C=O)cc1N=C=O	inactive
O=C(Cl)OCc1ccccc1	inactive
C=CC(=O)OC	inactive
CCN(CC)N=O	inactive
OCC(Cl)CCl (centres undefined)	inactive
CC(C)CON=O	inactive
CC[N+](=O)[O-]	inactive
CC(C)(Cl)[N+](=O)[O-]	inactive
C[N+](=O)[O-]	inactive
CC(C)OC(=O)Cc1ccccc1	inactive
ClCC(Br)CBr (centres undefined)	inactive

assay: Cell Viability - LYMP2-017 (AID 972); conditions: LYMP2-017 lymphoblastoid cell viability; series mostly up to 92.2 µM; further: nearly all actives have a fitted effect of over 55% in size
Procedure, shortened: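 2500 cells/well, 5 h 37 C; cpd 24 h 37 C in complete medium; CellTiter-Glo, 30 min RT; luminescence (ATP). AC50 via Hill fit, qHTS.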

SMILES	Potency
CC(C#N)CCC#N (centres undefined)	inactive
Nc1cc(Cl)ccc1Cl	inactive
Nc1cccc(Cl)c1	inactive
ClCc1ccccc1	inactive
CCC/C=N/O	inactive
COc1c(C(C)(C)C)cc([N+](=O)[O-])c(C)c1[N+](=O)[O-]	inactive
O=S(=O)(Cl)c1ccccc1	inactive
C=CCOCC1CO1 (centres undefined)	inactive
c1ccoc1	inactive
Clc1ccccc1	inactive
ClC(Cl)(Cl)C(Cl)(Cl)Cl	inactive
CCOC(=O)C1OC1(C)c1ccccc1 (centres undefined)	inactive
C/C=C/CC#N	inactive
ClC(Cl)C(Cl)Cl	inactive
C=CCCl	inactive
Oc1c(Cl)cccc1Cl	inactive
Brc1cccc(-c2ccccc2)c1	inactive
C=CCO	inactive
OCCCCO	inactive
Nn1cnnc1	inactive

SMILES	Potency
BrCCc1ccccc1	inactive
Cc1ccccc1[N+](=O)[O-]	inactive
CCCCOC(=O)c1ccccc1N	inactive
Clc1cc(Cl)c(Cl)c(Cl)c1	inactive
Cc1ccc(N)c(C)c1	inactive
C1CC2OC2CC1C1CO1 (centres undefined)	inactive
CN(C)C(=O)Cl	inactive
CC(=O)NNc1ccccc1	inactive
Cc1ccc(N=C=O)cc1N=C=O	inactive
O=C(Cl)OCc1ccccc1	inactive
C=CC(=O)OC	inactive
CCN(CC)N=O	inactive
OCC(Cl)CCl (centres undefined)	inactive
CC(C)CON=O	inactive
CC[N+](=O)[O-]	inactive
CC(C)(Cl)[N+](=O)[O-]	inactive
C[N+](=O)[O-]	inactive
CC(C)OC(=O)Cc1ccccc1	inactive
ClCC(Br)CBr (centres undefined)	inactive
